# Source: PubChem BioAssay
# SW480 rereplic – induces DNA re-replication in SW480 colon adenocarcinoma cells | SW480 DNA re-replication, Hoechst DNA content imaging, 48 h | Potency, µM (doses to about 46.1 µM), inactives show at the top dose re-replication activation, usual class: activators | hit rate 1.8% among 340,000 | AID 624297; also: % of control where 0% means no effect; nearly all actives have a fitted effect of over 55% in size
#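 Cells (250 per well) received 23 nL compound or DMSO by pin tool and were kept 48 hr at 37 C, 5% CO2. Nuclei were then stained with Hoechst for 40 min and scanned for DNA content.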
# KB-3-1 cytotox – kills parental KB-3-1 adenocarcinoma cells; AID 1347075; hit rate 1.4% among 400,000; KB-3-1 viability, CellTiter-Glo ATP luminescence, 72 h; Potency, µM (doses to about 46.1 µM), usual class: cytotoxic; also: % is scaled to controls: 0 for no effect and ±100 for the full control effect; nearly all actives have a fitted effect of over 60% in size
#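 Using CellTiter-Glo luminescence, growth of non-resistant KB-3-1 adenocarcinoma cells is assessed 72 h after pin-tool compound addition at 37 °C. Normalized responses across the concentration series yield fitted curves.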
# MCF10A rereplic – induces DNA re-replication in MCF 10a normal breast cells | Potency, µM (top dose mostly 46.1 µM), inactives show at the top dose activity, positive = re-replication, most hits filed as activators | hit rate 2.9% among 350,000 | MCF 10A DNA re-replication, Hoechst nuclear intensity, 48 h | AID 624296; also: % of control where 0% means no effect; nearly all actives have a fitted effect of over 50% in size
# HT1080 IDH1KD tx – kills HT-1080 cells with IDH1 knockdown; AID 686971; hit rate 2% among 360,000; Potency, µM (series often up to 46.1 µM), inactives show at the top dose activity, negative = toxicity, most hits filed as cytotoxic; HT-1080 IDH1 knockdown viability, ATP luminescence, 48 h;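 also: 0% = DMSO wells and -100% = cell-free medium wells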
#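 HT-1080-IDH1KD cells (IDH1 knocked down), 750/well in RPMI with 5% FBS, treated with compound 48 h at 37 degrees C. Viability by CellTiter-Glo luminescence, normalised to DMSO and no-cell wells; concentration-response curves classed.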
# HT1080NT lethal – kills 2HG-producing HT-1080-NT fibrosarcoma cells; HT-1080-NT fibrosarcoma viability, CellTiter-Glo ATP luminescence, 48 h; hit rate 1.6% among 360,000; Potency, µM (top dose mostly 46.1 µM), for the others: at the top dose activity, negative = less viability, usual class: cytotoxic; AID 686970;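 also: NT is the 2HG producing partner of a matched IDH1 knockdown line; 0% = DMSO-treated cells and -100% = media-only wells without cells; nearly all actives have a fitted effect of over 55% in size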
#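 Viability by CellTiter-Glo luminescence after 48 h compound exposure at 37C of HT-1080-NT cells (750/well, RPMI, 5% FBS). % activity scaled between DMSO wells and medium-only wells, then curve-fitted and categorized by curve class.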
# KB-V1 MDR tox – KB-V1 MDR subline cytotoxicity | KB-V1 MDR cells viability, CellTiter-Glo, 72 h | Potency, µM (top dose mostly 46.1 µM), usual class: cytotoxic | hit rate 3.4% among 400,000 | AID 1347076; also: % is scaled to controls: 0 for no effect and ±100 for the full control effect; nearly all actives have a fitted effect of over 60% in size
#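 KB-V1 MDR subline cells in DMEM (phenol-red free, 10% FBS) exposed to compounds in qHTS concentration series for 72 h at 37 degrees C. Viability read by CellTiter-Glo luminescence; concentration-effect curves fitted after normalization and correction.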
# An asterisk follows results filed as active; i = inactive; ? = inconclusive; nt = no result shown. This is a sample that favours compounds with a hit; in the whole collection about 8% have one here. Calls follow the shape of the dose curve; as a rule, active = well fitted curve in the direction sought with a large enough effect; inconclusive = small, poorly fitted or top-dose-only effect, or another doubt; inactive = no such curve, though single readings can be large; an effect the other way counts as inactive or inconclusive. Potency is read from the fitted curve at half-maximal effect.
SMILES,SW480 rereplic,KB-3-1 cytotox,MCF10A rereplic,HT1080 IDH1KD tx,HT1080NT lethal,KB-V1 MDR tox
CC(C)c1ccc(N2C=Nc3ccc(C(C)C)cc3C2)cc1,7%,?,?,23µM*,?,i
C[C@@H](NC(c1ccc(F)cc1)c1ccc2cccnc2c1O)c1ccccc1 (some centres undefined),nt,?,nt,nt,nt,i
Cc1ccc(CNC(=O)c2cc3c(=O)n4ccccc4nc3n(Cc3ccco3)c2=N)cc1,16µM*,i,7.9µM*,-7%,-9%,i
CCOC(=O)C1=CN(Cc2cccc(F)c2)S(=O)(=O)NC1CCc1ccccc1 (centres undefined),52%,i,15µM*,?,?,i
COc1ccc(CCNC2=C(Cl)C(=O)N(CCc3ccc(OC)c(OC)c3)C2=O)cc1OC,2%,?,3%,-11%,0%,21µM*
Cc1ccc(C)c(-n2[nH]c3c4c(ccc3c2=O)C(=O)c2ccccc2C4=O)c1,-1%,?,18µM*,-2%,-1%,?
Cc1ccccc1Oc1ncnc2oc(-c3ccccc3)cc12,-2%,i,?,0%,1%,i
Cc1ccc(C(=O)C[n+]2cccc3cccc(O)c32)cc1,nt,i,nt,nt,nt,i
CCOc1ccc(CNC(=O)C2CCCN(c3nc4c(C)cc(C)cc4s3)C2)cc1 (centres undefined),nt,i,nt,nt,nt,i
Cc1ccc(NC(=O)c2ccc3c(c2)NC(=O)c2ccccc2S3)cc1,nt,6.5µM*,nt,nt,nt,9.2µM*
CCOC(=O)Cc1ccc(NS(=O)(=O)c2ccc(SC)cc2)cc1,-4%,i,2%,-13%,1%,i
COc1ccc2nc(NC(=O)c3cc(=O)c4cc(C)cc(C)c4o3)sc2c1,nt,i,nt,nt,nt,i
O=C(CCl)N(Cc1ccccc1)c1ccccc1,5.8µM*,?,16µM*,16µM*,10µM*,i
CC(=O)c1cccc(NC(=S)NC(=O)c2ccc(C)cc2)c1,-2%,i,-7%,-3%,0%,?
CCc1cc(-c2n[nH]c(=S)n2CC)cs1,0%,?,5%,2%,1%,?
COc1ccc2c(c1OC)C(=O)OC2c1ccc(O)cc1 (centres undefined),nt,i,nt,nt,nt,i
O=c1ccc(-c2ccccc2)nn1Cc1ccc(Cl)cc1,-1%,i,-4%,-6%,-1%,i
C=CCn1c(=N)n(CC(=O)c2ccc(Br)s2)c2ccccc21,?,15µM*,-4%,-23%,-30%,i
CN1CCN(c2nc3ccccc3nc2NS(=O)(=O)c2ccc(Br)cc2)CC1,0%,i,7%,-9%,-1%,i
C[C@@H]1CN([C@@H](C)CO)C(=O)c2cccc(NC(=O)Nc3ccc(F)cc3)c2O[C@@H]1CN(C)Cc1ccc(Oc2ccccc2)cc1,?,i,?,?,23µM*,i
CCOc1ccc(N2C(=O)N(Cc3ccc(C)cc3C)c3ccccc3S2(=O)=O)cc1,nt,i,nt,nt,nt,i
COc1ccc(OC)c(NC(=O)CCc2c(C)nc3c(c(C)nn3C(C)(C)C)c2C)c1,nt,i,nt,nt,nt,i
CN(c1ccccc1)S(=O)(=O)c1ccc(NC(=O)c2nc(S(C)(=O)=O)ncc2Cl)cc1,9.2µM*,?,?,12µM*,?,?
Cc1ccc(-c2csc3nc(SCC(N)=O)n(Cc4ccccc4)c(=O)c23)cc1,nt,i,?,?,?,21µM*
CCCC(O)c1nc2ccccc2n1CCCCOc1ccc(OC)cc1 (centres undefined),nt,i,nt,nt,nt,i
SMILES,SW480 rereplic,KB-3-1 cytotox,MCF10A rereplic,HT1080 IDH1KD tx,HT1080NT lethal,KB-V1 MDR tox
COc1ccccc1N(CC(=O)NC(C)(C)C)C(=O)Cn1nnc(-c2ccc(C)o2)n1,1%,i,18%,10%,9%,2.3µM*
COc1ccc(CCN2C(=O)c3cccnc3C2=O)cc1OC,-1%,i,-5%,11%,9%,i
CC(C)CC(=NNC(=O)c1ccncc1)c1cc(Cl)ccc1O,1.2µM*,?,?,0.82µM*,?,?
COc1cccc(C(=O)Nc2cccc3c2ccc2cccn23)c1,16µM*,i,?,-28%,-23%,i
CN(C)/C=N/c1ncc(-c2ncc(C(F)(F)F)cc2Cl)cn1,11%,?,-48%,12%,15%,10µM*
CCc1cc(-c2cnnn2Cc2ccccc2)ccc1-c1cn(CC(C)C)nn1,nt,?,nt,?,?,10µM*
Cc1cccc(-n2cnc3cc(C(=O)N4CCc5ccccc54)ccc32)c1,3%,i,2%,5%,9%,13µM*
CC1=C(C(N)=O)C(c2ccc(C(C)C)cc2)n2nc(SCc3ccccc3)nc2N1 (centres undefined),nt,i,nt,nt,nt,?
CN(C)S(=O)(=O)N1CCC(Oc2cccc(C(=O)NC3CCCCCC3)c2)CC1,6%,i,?,-15%,?,1.3µM*
CC(=O)c1sc2c(c1OC(=O)c1ccc(Cl)cc1)c(=O)n(-c1ccccc1)c(=S)n2-c1ccccc1,1%,?,?,?,-19%,15µM*
Cc1ccc(S(=O)(=O)c2nc(S(C)(=O)=O)sc2N(C)Cc2ccccc2)cc1,nt,i,nt,nt,nt,i
Cc1cc(C)nc(N2CCC(C(=O)NCCc3ccc(F)cc3)CC2)n1,-9%,i,0%,0%,1%,13µM*
CCC1CCC(N2CCN(c3cccc(OC)c3)CC2)CC1 (centres undefined),-54%,i,5.2µM*,-4%,4%,i
CCN(CC)CCNC(=O)c1ccc(NC(=O)c2ccc(Cl)c(S(=O)(=O)N3CCCCCC3)c2)cc1,?,?,?,21µM*,?,i
Nn1cnnc1N/N=C/c1ccc(Cl)cc1Cl,-14%,i,13%,?,?,i
COc1ccc(C2CC(c3c(-c4ccccc4)c4cc(Cl)ccc4[nH]c3=O)=NN2C(=O)CCC(=O)O)cc1 (centres undefined),4%,i,-14%,?,-27%,i
COc1ccccc1NC(=O)c1sc2nc(-c3cc4cc(Cl)ccc4oc3=O)[nH]c(=O)c2c1C,nt,i,nt,nt,nt,?
COC(=O)C1=CN(Cc2ccc(OC)c(OC)c2)C=C(C(=O)OC)C1c1cccc(OC)c1OC,?,i,?,0%,-8%,i
Cn1cnc2c(=O)oc3ccc(S(=O)(=O)N4CCN(c5ccccc5F)CC4)cc3c21,nt,i,nt,nt,nt,?
